Experimental data reported in the supplement of paper PMC7366291.
Structures can show the parent of a compound that is named as a salt. ± gives the standard deviation or the standard deviation of the averaged measurements.

Columns and labels:
Conditions in all cases: 25 µM; exposure: 24-48 hpf
[1] = tested on: Danio rerio Tg(wt1b:EGFP) embryo, pronephros; test: glomerular separation, fold change vs DMSO control; higher = glomeruli further apart (abnormal)
Method in brief: (§1)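 From 24 to 48 hpf, at 28.5°C, dechorionated Tg(wt1b:EGFP) zebrafish embryos sat in HEPES-buffered E3 with 0.003% PTU carrying 25 μM compound and 0.5% DMSO. Their pronephroi were imaged dorsally in 96-well plates filled with agarose, using 470 nm light and 10 z-slices. A Fiji macro measured distances and angles between 16 reference points that were set manually on maximum projections, and any value more than 2 SD from its feature mean was excluded. Features are expressed as fold change relative to the mean of DMSO-treated embryos imaged on the same day.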

[2] = tested on: Danio rerio Tg(wt1b:EGFP) embryo, pronephros; test: glomerular width (mean of left and right), fold change vs DMSO control; higher = wider glomerulus
Method in brief: as §1

[3] = tested on: Danio rerio Tg(wt1b:EGFP) embryo, pronephros; test: fraction of imaged embryos annotated as normal kidney; higher = less nephrotoxic; extreme values may be limits of the assay
Method in brief: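 Zebrafish embryos carrying Tg(wt1b:EGFP) were dechorionated and exposed to 25 μM compound (0.5% DMSO) between 24 and 48 hpf at 28.5°C. Their pronephroi were imaged by widefield fluorescence, and each embryo was classed by hand from maximum projections. The measure is the fraction of embryos per treatment falling in the normal-kidney category.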

[4] = tested on: Danio rerio Tg(wt1b:EGFP) embryo, pronephros; test: pronephric angle neck segment to proximal convoluted tubule (mean of left and right), fold change vs DMSO control; higher = larger pronephric angle
Method in brief: as §1

Compound | glomerular separation [1] | glomerular width [2] | fraction of imaged embryos annotated as normal kidney [3] | pronephric angle neck segment [4]
Fc1ccc(C(c2ccc(F)cc2)N2CCN(C/C=C/c3ccccc3)CC2)cc1 [Flunarizine dihydrochloride] | 1.22 ± 0.69 | 0.932 ± 0.0099 | 0.364 | 0.937 ± 0.017
Clc1ccc(C(c2ccccc2Cl)C(Cl)Cl)cc1 (stereo not given) [Mitotane] | 0.566 ± 0.18 | 0.969 ± 0.038 | 0.909 | 1.05 ± 0.049
CC[N+](CC)(CC)CCOc1cccc(OCC[N+](CC)(CC)CC)c1OCC[N+](CC)(CC)CC [Gallamine triethiodide] | 1.13 ± 0.48 | 1.03 ± 0.04 | 0.833 | 0.998 ± 0.034
Cc1cccc(CN2CCN(C(c3ccccc3)c3ccc(Cl)cc3)CC2)c1 (stereo not given) [Meclozine dihydrochloride] | 1.25 ± 0.33 | 0.93 ± 0.015 | 0.417 | 1.03 ± 0.073
CCOC(=O)[C@@](C)(N)Cc1ccc(O)c(O)c1 [Methyldopate hydrochloride] | 1.28 ± 0.62 | 0.9116 ± 0.0027 | 0.667 | 1.014 ± 0.0011
CCCCC1C(=O)N(c2ccccc2)N(c2ccc(O)cc2)C1=O (stereo not given) [Oxyphenbutazone] | 1.27 ± 0.44 | 0.983 ± 0.027 | 1 | 0.998 ± 0.06
CC(=O)OCC(=O)[C@@]12N=C(C)O[C@@H]1C[C@H]1[C@@H]3CCC4=CC(=O)C=C[C@]4(C)[C@H]3[C@@H](O)C[C@@]12C [Deflazacort] | 1.15 ± 0.41 | 1.06 ± 0.014 | 0.25 | 0.944 ± 0.058
CC(C)NCC(O)c1ccc(O)c(O)c1 (single isomer, unassigned; (+)) [(+)-Isoproterenol (+)-bitartrate salt] | 1.57 ± 0.7 | 1.03 ± 0.023 | 0.833 | 1 ± 0.015
C=C1C(=O)O[C@H]2[C@H]1CC/C(C)=C/CC[C@@]1(C)O[C@@H]21 [Parthenolide] | 2.81 ± 1.2 | 0.8373 ± 0.0079 | 0.364 | 1.4 ± 0.038
CC1CCc2c(N3CCC(O)CC3)c(F)cc3c(=O)c(C(=O)O)cn1c23 (stereo not given) [Nadifloxacin] | 1.13 ± 0.33 | 1.01 ± 0.031 | 0.917 | 1.04 ± 0.029
CCCCc1nc(Cl)c(CO)n1Cc1ccc(-c2ccccc2-c2nnn[nH]2)cc1 [Losartan] | 0.969 ± 0.39 | 0.9444 ± 0.0062 | 0.75 | 1.04 ± 0.044
CN(C)CCC=C1c2ccccc2COc2ccccc21 [Doxepin hydrochloride] | 0.925 ± 0.22 | 0.99 ± 0.035 | 0.917 | 1.01 ± 0.076
Cc1c(NC(=O)c2cccnc2)c(=O)n(-c2ccccc2)n1C [Nifenazone] | 0.806 ± 0.28 | 1.03 ± 0.014 | 0.833 | 1 ± 0.023
CC[N+](CC)(CC(=O)Nc1c(C)cccc1C)Cc1ccccc1 [Denatonium benzoate] | 0.973 ± 0.36 | 0.844 ± 0.018 | 0.917 | 0.99113 ± 0.00026
CN/C(=N\CCSCc1nc[nH]c1C)NC#N [Cimetidine] | 1.02 ± 0.34 | 1.051 ± 0.0067 | 0.917 | 0.926 ± 0.062
Cc1c(N(C)CS(=O)(=O)O)c(=O)n(-c2ccccc2)n1C [Dipyrone] | 0.952 ± 0.36 | 0.936 ± 0.012 | 0.917 | 0.993 ± 0.021
CCN1CCN(C(=O)N[C@@H](C(=O)N[C@@H]2C(=O)N3[C@@H]2SC(C)(C)[C@@H]3C(=O)O)c2ccccc2)C(=O)C1=O [Piperacillin sodium salt] | 1.07 ± 0.47 | 0.991 ± 0.063 | 0.667 | 1.01 ± 0.046
COc1cc(N)c(Cl)cc1C(=O)NC1CCN(Cc2ccccc2)CC1 [Clebopride maleate] | 0.962 ± 0.3 | 0.9245 ± 0.0057 | 0.917 | 0.912 ± 0.027
CC1(C)[C@@H](OC(=O)CCC(=O)O)CC[C@]2(C)[C@H]3C(=O)C=C4[C@@H]5C[C@@](C)(C(=O)O)CC[C@]5(C)CC[C@@]4(C)[C@]3(C)CC[C@@H]12 [Carbenoxolone disodium salt] | 0.718 ± 0.41 | 1.04 ± 0.031 | 0.667 | 0.9894 ± 0.0072
Cc1cnc(NC(=O)C2=C(O)c3ccccc3S(=O)(=O)N2C)s1 [Meloxicam] | 6.33 ± 2.2 | 0.678 ± 0.021 | 0 | 1.76 ± 0.0091
CC(C[N+](C)(C)C)OC(N)=O (stereo not given) [Bethanechol chloride] | 0.946 ± 0.32 | 1.023 ± 0.0027 | 0.833 | 0.998 ± 0.024
CCCCOc1ccc(C(=O)CCN2CCCCC2)cc1 [Dyclonine hydrochloride] | 0.982 ± 0.26 | 1.02 ± 0.071 | 0.833 | 1.004 ± 0.0035
COc1ccc2c(c1)C(=O)N(CCc1ccc(S(=O)(=O)NC(=O)NC3CCCCC3)cc1)C(=O)C2(C)C [Gliquidone] | 1.07 ± 0.54 | 0.883 ± 0.011 | 1 | 1.12 ± 0.039
Cc1c(OCC(F)(F)F)ccnc1C[S+]([O-])c1nc2ccccc2[nH]1 (stereo not given) [Lansoprazole] | 1.25 ± 0.57 | 0.949 ± 0.04 | 0.333 | 1.17 ± 0.034
COc1ccccc1OCC(O)CO (stereo not given) [Guaifenesin] | 1.21 ± 0.52 | 0.929 ± 0.12 | 0.917 | 1.07 ± 0.035
